# In article PMC7862700, “An all-to-all approach to the identification of sequence-specific readers for epigenetic DNA modifications on cytosine”:
# Legend:
# Experiment in all cases: DAPPL (digital affinity profiling via proximity ligation, sequencing); 10 mM Tris-HCl pH 7.5, 50 mM NaCl, 1 mM DTT, 4% glycerol, room temperature, 30 min; GST-TFs on glutathione beads, 16-mer random dsDNA library, 0.1% formaldehyde crosslink after washing; high values mean tight binding
# FEV = target: T1, FEV (Homo sapiens, UniProt Q99581 1-238); conditions: protein: recombinant; tags: N-terminal GST; dsDNA, one strand shown
# T1 sequence: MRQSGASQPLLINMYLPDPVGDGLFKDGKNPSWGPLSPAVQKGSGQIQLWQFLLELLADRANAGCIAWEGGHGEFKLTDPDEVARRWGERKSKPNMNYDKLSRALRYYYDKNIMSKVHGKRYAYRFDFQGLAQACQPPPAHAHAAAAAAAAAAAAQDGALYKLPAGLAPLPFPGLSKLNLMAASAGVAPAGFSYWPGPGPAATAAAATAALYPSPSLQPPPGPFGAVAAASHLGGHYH
# Procedure, shortened: (§1)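 Pools of DNA-barcoded human transcription factors, expressed in yeast as GST fusions on glutathione beads and combined with a tag-only sample, were incubated with 200 nmole of a 16-mer random double-stranded DNA library. Incubation took 30 min at room temperature in Tris/NaCl/DTT/glycerol buffer and was followed by washing, 0.1% formaldehyde crosslinking, proximity ligation (BsaI/T4 ligase, 1 h, 37 °C), PCR amplification and sequencing on an Illumina NextSeq500. Binding signal is the ratio of a hexamer's read frequency for a factor to its frequency for the tag-only sample.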
# ETV5 = ETV5 (Homo sapiens, UniProt P41161 1-510); conditions: protein: recombinant; tags: N-terminal GST; dsDNA, one strand shown
# ETV5, sequence (P41161 whole entry): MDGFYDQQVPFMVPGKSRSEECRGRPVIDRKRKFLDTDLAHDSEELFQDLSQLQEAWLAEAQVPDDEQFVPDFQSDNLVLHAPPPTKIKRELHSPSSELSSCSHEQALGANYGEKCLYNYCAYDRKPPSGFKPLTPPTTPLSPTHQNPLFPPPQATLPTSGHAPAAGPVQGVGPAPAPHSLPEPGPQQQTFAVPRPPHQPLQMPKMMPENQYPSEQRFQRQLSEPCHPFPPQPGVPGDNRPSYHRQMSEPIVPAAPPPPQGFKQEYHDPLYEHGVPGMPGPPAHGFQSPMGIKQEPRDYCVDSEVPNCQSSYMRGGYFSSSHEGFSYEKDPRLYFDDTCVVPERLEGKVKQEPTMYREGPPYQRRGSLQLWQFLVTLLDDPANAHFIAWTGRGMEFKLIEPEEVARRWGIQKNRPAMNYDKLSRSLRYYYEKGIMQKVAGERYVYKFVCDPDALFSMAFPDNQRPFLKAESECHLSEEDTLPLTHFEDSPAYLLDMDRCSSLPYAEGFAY
# Procedure, shortened: as §1
# HSF1 = HSF1 (Homo sapiens, UniProt Q00613 1-529); conditions: protein: recombinant; tags: N-terminal GST; chain copies: 3; dsDNA, one strand shown
# HSF1, sequence (Q00613 whole entry): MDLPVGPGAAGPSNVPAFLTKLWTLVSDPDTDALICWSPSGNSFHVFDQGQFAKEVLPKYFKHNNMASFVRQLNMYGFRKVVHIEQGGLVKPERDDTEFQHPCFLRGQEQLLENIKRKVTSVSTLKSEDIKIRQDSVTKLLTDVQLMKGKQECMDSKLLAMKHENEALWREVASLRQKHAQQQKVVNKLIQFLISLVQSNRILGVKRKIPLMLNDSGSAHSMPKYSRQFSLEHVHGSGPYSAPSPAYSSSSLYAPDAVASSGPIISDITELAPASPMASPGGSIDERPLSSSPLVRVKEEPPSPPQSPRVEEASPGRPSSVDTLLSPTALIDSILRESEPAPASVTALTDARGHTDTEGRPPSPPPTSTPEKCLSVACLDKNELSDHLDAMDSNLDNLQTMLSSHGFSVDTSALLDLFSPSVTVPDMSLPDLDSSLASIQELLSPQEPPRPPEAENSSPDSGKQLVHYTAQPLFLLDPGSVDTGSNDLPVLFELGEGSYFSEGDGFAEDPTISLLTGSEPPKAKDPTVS
# Procedure, shortened: as §1
# SPIC = target: T2, SPIC (Homo sapiens, UniProt Q8N5J4 1-248); conditions: protein: recombinant; tags: N-terminal GST; dsDNA, one strand shown
# T2 sequence: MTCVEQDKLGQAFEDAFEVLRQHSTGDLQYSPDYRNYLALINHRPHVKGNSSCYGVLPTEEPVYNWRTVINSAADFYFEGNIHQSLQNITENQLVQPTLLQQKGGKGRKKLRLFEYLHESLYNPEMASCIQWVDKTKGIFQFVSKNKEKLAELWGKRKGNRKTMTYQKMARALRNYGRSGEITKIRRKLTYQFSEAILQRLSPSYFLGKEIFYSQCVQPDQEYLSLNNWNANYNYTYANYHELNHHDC
# Procedure, shortened: as §1
# ELF4 = ELF4 (Homo sapiens, UniProt Q99607 1-663); conditions: protein: recombinant; tags: N-terminal GST; dsDNA, one strand shown
# ELF4, sequence (Q99607 whole entry): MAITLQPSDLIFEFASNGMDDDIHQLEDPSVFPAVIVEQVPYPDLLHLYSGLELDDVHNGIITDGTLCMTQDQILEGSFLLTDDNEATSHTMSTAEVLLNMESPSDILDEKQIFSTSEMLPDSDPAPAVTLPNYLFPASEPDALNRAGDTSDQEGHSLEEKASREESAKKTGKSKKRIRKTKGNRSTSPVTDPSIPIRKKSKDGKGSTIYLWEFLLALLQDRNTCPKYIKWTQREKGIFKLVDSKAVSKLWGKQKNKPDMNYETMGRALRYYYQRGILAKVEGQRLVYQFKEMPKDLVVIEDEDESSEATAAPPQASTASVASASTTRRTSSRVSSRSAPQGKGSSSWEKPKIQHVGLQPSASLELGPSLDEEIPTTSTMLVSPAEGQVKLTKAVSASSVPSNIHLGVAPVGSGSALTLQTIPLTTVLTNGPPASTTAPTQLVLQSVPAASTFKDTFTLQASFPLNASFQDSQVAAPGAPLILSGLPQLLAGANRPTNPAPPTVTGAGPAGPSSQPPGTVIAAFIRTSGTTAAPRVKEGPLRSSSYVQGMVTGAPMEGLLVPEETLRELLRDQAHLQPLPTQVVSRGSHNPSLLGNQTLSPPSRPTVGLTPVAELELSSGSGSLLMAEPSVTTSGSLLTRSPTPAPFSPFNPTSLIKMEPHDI
# Procedure, shortened: as §1
# ELK4 = target: T3, ELK4 (Homo sapiens, UniProt P28324-2 1-405); conditions: protein: recombinant; tags: N-terminal GST; dsDNA, one strand shown
# T3 sequence: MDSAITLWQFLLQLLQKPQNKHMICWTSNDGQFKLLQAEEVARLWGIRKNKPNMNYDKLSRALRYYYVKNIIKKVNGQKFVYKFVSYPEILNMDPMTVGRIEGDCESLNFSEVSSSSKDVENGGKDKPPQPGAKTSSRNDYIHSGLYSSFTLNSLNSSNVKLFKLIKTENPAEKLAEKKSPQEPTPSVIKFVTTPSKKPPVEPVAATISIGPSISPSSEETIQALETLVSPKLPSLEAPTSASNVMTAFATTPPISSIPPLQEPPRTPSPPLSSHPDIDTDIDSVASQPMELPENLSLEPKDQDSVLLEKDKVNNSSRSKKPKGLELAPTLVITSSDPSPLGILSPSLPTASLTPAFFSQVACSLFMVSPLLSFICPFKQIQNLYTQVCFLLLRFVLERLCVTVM
# Procedure, shortened: as §1
# ETV2 = target: T4, ETV2 (Homo sapiens, UniProt O00321 1-342); conditions: protein: recombinant; tags: N-terminal GST; dsDNA, one strand shown
# T4 sequence: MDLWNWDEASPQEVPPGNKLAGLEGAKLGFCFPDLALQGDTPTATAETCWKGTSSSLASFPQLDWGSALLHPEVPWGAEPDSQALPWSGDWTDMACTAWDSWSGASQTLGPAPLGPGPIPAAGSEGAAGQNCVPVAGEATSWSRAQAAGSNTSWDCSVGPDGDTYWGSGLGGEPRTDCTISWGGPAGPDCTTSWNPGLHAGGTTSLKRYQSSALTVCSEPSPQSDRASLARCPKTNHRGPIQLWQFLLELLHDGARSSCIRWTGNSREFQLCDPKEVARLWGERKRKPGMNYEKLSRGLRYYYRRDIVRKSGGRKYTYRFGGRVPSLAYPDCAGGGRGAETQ
# Procedure, shortened: as §1
# ELF3 = target: T5, ELF3 (Homo sapiens, UniProt P78545 1-371); conditions: protein: recombinant; tags: N-terminal GST; dsDNA, one strand shown
# T5 sequence: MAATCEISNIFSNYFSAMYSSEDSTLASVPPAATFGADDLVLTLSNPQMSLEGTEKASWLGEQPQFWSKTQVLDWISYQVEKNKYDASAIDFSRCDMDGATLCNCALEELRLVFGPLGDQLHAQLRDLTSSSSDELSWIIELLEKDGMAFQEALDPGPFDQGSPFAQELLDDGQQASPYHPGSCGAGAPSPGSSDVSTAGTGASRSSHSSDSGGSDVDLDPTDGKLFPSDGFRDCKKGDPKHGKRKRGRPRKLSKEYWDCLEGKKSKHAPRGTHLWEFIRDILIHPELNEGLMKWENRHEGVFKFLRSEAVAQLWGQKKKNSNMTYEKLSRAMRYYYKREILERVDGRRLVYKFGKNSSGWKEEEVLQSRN
# Procedure, shortened: as §1
# CRX = CRX (Homo sapiens, UniProt O43186 1-299); conditions: protein: recombinant; tags: N-terminal GST; dsDNA, one strand shown
# CRX, sequence (O43186 whole entry): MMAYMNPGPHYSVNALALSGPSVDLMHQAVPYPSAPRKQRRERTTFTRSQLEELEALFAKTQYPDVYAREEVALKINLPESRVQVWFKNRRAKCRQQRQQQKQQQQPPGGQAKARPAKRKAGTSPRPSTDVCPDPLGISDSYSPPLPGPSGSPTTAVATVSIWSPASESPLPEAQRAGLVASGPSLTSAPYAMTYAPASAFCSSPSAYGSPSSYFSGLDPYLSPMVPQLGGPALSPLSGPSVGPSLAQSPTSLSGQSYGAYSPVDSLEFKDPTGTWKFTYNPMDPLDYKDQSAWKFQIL
# Procedure, shortened: as §1
# ETV1 = ETV1 (Homo sapiens, UniProt P50549 1-477); conditions: protein: recombinant; tags: N-terminal GST; dsDNA, one strand shown
# ETV1, sequence (P50549 whole entry): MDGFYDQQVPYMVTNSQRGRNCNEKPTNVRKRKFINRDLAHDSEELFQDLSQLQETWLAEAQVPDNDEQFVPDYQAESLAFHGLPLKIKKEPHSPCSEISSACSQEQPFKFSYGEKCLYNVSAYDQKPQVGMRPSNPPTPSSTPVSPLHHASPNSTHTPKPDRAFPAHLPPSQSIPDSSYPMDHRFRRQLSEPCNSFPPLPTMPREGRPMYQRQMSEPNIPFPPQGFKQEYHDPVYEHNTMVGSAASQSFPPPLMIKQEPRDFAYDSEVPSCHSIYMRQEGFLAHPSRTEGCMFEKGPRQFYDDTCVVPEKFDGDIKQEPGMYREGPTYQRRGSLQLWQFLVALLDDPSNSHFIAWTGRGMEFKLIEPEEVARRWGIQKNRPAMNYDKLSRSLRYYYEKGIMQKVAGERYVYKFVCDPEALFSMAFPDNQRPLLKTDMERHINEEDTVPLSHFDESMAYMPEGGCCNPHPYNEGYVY
# Procedure, shortened: as §1
# ERF = target: T6, ERF (Homo sapiens, UniProt P50548 1-548); conditions: protein: recombinant; tags: N-terminal GST; dsDNA, one strand shown
# T6 sequence: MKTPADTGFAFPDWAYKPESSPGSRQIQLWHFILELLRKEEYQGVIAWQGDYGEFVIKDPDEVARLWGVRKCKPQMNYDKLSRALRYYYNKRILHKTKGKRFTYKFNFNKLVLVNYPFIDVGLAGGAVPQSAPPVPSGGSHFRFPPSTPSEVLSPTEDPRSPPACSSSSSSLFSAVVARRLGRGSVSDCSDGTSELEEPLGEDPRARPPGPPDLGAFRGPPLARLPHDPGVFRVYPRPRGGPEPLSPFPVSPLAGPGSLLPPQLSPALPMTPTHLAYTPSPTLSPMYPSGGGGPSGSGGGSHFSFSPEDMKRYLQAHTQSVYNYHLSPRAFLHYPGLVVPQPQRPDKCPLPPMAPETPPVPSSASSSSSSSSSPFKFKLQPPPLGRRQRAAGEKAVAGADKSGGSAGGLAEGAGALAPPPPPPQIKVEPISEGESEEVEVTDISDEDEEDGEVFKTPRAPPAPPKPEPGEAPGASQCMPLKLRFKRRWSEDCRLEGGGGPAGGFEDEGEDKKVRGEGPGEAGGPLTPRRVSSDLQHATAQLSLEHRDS
# Procedure, shortened: as §1
# ETV3L = target: T7, ETV3L (Homo sapiens, UniProt Q6ZN32 1-361); conditions: protein: recombinant; tags: N-terminal GST; dsDNA, one strand shown
# T7 sequence: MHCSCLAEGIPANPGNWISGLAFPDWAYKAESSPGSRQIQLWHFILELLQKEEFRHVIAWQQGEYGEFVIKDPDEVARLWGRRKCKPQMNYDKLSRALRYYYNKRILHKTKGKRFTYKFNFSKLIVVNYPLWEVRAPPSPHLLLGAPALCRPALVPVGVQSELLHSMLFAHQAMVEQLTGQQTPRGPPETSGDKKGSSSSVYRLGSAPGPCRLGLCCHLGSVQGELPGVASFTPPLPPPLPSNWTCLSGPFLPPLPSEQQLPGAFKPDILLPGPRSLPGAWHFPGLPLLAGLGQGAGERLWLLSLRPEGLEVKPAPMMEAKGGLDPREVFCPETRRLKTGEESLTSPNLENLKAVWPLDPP
# Procedure, shortened: as §1
# ETS2 = target: T8, ETS2 (Homo sapiens, UniProt P15036 1-469); conditions: protein: recombinant; tags: N-terminal GST; dsDNA, one strand shown
# T8 sequence: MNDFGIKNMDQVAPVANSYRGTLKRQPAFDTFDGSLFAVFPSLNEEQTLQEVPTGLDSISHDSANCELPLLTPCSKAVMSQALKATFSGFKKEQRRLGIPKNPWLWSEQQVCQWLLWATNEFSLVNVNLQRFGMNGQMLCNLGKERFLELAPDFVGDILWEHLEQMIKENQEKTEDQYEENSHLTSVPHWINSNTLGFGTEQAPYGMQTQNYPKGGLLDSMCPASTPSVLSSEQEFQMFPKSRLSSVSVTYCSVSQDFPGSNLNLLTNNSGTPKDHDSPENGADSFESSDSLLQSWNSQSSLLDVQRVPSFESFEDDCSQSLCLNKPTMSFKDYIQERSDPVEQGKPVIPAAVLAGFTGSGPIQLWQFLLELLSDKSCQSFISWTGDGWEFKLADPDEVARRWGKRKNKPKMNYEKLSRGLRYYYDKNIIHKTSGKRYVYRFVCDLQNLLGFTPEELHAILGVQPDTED
# Procedure, shortened: as §1
# SPDEF = target: T9, SPDEF (Homo sapiens, UniProt O95238 1-335); conditions: protein: recombinant; tags: N-terminal GST; dsDNA, one strand shown
# T9 sequence: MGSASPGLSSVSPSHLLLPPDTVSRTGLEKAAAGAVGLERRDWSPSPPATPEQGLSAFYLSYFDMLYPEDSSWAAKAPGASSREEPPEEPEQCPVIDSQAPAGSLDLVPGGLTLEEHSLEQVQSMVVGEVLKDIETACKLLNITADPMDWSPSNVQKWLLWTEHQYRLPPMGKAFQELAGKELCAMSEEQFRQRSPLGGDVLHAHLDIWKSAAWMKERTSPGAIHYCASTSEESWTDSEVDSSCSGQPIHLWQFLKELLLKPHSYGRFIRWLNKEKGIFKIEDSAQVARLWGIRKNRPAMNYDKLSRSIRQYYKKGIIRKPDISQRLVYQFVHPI
# Procedure, shortened: as §1
# ETV7 = target: T10, ETV7 (Homo sapiens, UniProt Q9Y603 1-341); conditions: protein: recombinant; tags: N-terminal GST; dsDNA, one strand shown
# T10 sequence: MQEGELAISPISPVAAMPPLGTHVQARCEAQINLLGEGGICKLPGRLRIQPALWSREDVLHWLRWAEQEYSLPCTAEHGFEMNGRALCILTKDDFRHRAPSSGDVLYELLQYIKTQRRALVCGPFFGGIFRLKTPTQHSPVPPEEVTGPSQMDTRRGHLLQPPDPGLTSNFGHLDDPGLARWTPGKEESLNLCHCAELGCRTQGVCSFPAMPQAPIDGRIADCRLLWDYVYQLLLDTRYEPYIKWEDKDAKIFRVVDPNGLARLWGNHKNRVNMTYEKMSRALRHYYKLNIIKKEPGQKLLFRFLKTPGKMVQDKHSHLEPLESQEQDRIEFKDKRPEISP
# Procedure, shortened: as §1
# ELF5 = target: T11, ELF5 (Homo sapiens, UniProt Q9UKW6-2 1-255); conditions: protein: recombinant; tags: N-terminal GST; dsDNA, one strand shown
# T11 sequence: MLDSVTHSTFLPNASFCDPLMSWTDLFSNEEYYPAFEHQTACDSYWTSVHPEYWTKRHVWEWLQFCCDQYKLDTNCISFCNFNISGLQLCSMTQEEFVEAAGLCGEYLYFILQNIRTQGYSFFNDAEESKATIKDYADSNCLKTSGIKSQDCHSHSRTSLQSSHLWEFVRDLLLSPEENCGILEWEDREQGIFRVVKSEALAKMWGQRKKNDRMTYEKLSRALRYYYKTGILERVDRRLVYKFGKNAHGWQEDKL
# Procedure, shortened: as §1
# ETV3 = target: T12, ETV3 (Homo sapiens, UniProt P41162-2 1-143); conditions: protein: recombinant; tags: N-terminal GST; dsDNA, one strand shown
# T12 sequence: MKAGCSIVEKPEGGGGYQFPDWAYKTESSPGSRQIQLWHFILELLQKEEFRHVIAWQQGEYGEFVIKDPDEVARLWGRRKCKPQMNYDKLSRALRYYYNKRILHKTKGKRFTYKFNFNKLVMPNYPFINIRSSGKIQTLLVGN
# Procedure, shortened: as §1
# ETV6 = ETV6 (Homo sapiens, UniProt P41212 1-452); conditions: protein: recombinant; tags: N-terminal GST; dsDNA, one strand shown
# ETV6, sequence (P41212 whole entry): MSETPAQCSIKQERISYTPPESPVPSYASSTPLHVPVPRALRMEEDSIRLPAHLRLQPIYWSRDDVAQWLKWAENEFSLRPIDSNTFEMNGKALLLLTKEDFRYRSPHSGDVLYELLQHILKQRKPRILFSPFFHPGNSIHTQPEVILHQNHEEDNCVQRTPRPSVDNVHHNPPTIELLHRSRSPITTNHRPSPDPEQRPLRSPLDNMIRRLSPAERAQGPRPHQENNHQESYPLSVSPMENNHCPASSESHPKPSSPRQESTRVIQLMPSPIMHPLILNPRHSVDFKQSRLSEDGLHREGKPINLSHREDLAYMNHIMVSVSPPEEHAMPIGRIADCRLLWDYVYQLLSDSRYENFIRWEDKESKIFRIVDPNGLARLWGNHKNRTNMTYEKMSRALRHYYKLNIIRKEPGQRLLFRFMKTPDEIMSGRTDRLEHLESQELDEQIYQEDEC
# Procedure, shortened: as §1
sequence,measurement,setting,value
TTCAAA,binding signal,FEV,"1.25 fold enrichment (6-mer frequency, TF over GST control)"
same,binding signal,ETV5,"1.26 fold enrichment (6-mer frequency, TF over GST control)"
same,binding signal,HSF1,"1.25 fold enrichment (6-mer frequency, TF over GST control)"
same,binding signal,SPIC,"1.35 fold enrichment (6-mer frequency, TF over GST control)"
same,binding signal,ELF4,"1.26 fold enrichment (6-mer frequency, TF over GST control)"
same,binding signal,ELK4,"1.33 fold enrichment (6-mer frequency, TF over GST control)"
same,binding signal,ETV2,"1.34 fold enrichment (6-mer frequency, TF over GST control)"
same,binding signal,ELF3,"1.43 fold enrichment (6-mer frequency, TF over GST control)"
same,binding signal,CRX,"1.28 fold enrichment (6-mer frequency, TF over GST control)"
same,binding signal,ETV1,"1.32 fold enrichment (6-mer frequency, TF over GST control)"
same,binding signal,ERF,"1.26 fold enrichment (6-mer frequency, TF over GST control)"
same,binding signal,ETV3L,"1.27 fold enrichment (6-mer frequency, TF over GST control)"
same,binding signal,ETS2,"1.25 fold enrichment (6-mer frequency, TF over GST control)"
same,binding signal,SPDEF,"1.23 fold enrichment (6-mer frequency, TF over GST control)"
same,binding signal,ETV7,"1.19 fold enrichment (6-mer frequency, TF over GST control)"
same,binding signal,ELF5,"1.21 fold enrichment (6-mer frequency, TF over GST control)"
same,binding signal,ETV3,"1.23 fold enrichment (6-mer frequency, TF over GST control)"
same,binding signal,ETV6,"1.27 fold enrichment (6-mer frequency, TF over GST control)"
